Experiment [1] deals with T1, Tyrosine-protein kinase receptor TYRO3 (Homo sapiens) (UniProt Q06418).
T1 sequence (whole entry): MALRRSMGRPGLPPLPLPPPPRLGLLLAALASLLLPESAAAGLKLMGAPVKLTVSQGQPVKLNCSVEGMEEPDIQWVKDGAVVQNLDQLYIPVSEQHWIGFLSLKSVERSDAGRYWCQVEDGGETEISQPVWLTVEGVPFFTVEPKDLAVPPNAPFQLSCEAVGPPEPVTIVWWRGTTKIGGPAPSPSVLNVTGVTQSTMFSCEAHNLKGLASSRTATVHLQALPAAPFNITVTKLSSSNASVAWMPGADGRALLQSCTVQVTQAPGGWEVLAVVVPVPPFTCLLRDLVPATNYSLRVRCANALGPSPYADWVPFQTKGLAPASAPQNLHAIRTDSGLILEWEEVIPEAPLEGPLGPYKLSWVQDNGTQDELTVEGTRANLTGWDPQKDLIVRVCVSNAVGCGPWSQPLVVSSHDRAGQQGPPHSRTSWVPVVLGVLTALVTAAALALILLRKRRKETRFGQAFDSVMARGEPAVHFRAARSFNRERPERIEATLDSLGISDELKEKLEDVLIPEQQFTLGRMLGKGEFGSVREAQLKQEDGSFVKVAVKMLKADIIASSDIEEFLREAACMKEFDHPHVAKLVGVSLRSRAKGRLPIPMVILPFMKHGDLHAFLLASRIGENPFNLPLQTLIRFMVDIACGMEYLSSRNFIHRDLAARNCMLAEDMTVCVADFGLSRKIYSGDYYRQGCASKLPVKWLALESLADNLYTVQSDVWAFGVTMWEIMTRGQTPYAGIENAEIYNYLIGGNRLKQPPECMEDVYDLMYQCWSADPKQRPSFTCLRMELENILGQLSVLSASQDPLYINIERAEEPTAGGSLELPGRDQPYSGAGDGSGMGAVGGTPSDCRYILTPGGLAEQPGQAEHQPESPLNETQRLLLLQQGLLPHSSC
As to conditions: at 1 µM.

Experiment [2] concerns the target Tyrosine-protein kinase Yes (Homo sapiens) (UniProt P07947). As to conditions: at 0.1 µM.
For experiment [3] the target is unchanged. As to conditions: at 1 µM.
Experiment [4] addresses T2, Tyrosine-protein kinase ZAP-70 (Homo sapiens) (UniProt P43403).
T2 sequence (whole entry): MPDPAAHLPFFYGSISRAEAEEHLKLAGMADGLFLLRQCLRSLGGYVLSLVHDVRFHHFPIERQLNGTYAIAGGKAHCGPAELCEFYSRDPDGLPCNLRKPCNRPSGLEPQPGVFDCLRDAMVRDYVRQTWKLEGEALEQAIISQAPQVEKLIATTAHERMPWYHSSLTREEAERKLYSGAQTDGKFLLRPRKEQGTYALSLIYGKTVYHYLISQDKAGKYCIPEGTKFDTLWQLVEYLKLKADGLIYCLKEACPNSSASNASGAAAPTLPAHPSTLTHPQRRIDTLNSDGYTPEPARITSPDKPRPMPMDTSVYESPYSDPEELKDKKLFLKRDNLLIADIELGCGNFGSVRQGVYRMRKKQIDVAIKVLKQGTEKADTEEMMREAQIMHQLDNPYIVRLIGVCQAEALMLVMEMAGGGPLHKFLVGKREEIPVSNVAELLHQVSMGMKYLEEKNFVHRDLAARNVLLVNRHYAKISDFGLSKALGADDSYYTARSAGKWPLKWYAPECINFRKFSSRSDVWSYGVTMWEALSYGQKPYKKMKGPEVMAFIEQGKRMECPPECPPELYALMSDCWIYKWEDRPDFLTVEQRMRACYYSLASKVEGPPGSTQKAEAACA
As to conditions: at 0.1 µM.

Experiment [5] concerns the target T2, Tyrosine-protein kinase ZAP-70 (Homo sapiens). The following applies: at 1 µM.
Experiment [6] has as its target Serine/threonine-protein kinase B-raf (Homo sapiens) (UniProt P15056). The following applies: at 0.1 µM.
For experiment [7] the target is unchanged. The following applies: at 1 µM.
Experiment [8] concerns Serine/threonine-protein kinase B-raf (Homo sapiens), P15056 [V600E]. The following applies: at 0.1 µM.
Experiment [9] shares this test system. The following applies: at 1 µM.
Experiment [10] addresses RAF proto-oncogene serine/threonine-protein kinase (Homo sapiens) (UniProt P04049). The following applies: at 0.1 µM.
For experiment [11] the target is unchanged. As to conditions: at 1 µM.
In experiment [12] the target is T3, Interleukin-1 receptor-associated kinase 4 (Homo sapiens) (UniProt Q9NWZ3).
T3 sequence (whole entry): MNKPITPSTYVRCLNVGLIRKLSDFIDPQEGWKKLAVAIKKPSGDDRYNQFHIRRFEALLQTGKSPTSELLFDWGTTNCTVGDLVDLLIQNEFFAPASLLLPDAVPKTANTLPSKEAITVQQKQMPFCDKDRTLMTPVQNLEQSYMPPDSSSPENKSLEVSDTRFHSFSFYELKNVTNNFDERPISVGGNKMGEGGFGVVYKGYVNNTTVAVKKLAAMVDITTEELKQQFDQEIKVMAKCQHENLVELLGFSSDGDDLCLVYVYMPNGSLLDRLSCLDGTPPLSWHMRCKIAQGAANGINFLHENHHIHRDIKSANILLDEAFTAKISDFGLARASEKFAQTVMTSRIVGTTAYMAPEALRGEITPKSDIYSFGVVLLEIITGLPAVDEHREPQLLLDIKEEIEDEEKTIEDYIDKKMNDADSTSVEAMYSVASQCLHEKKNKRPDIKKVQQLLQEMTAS
The following applies: at 0.1 µM.

The target of experiment [13] is T3, Interleukin-1 receptor-associated kinase 4 (Homo sapiens). The following applies: at 1 µM.
For experiment [14], the target named is Leucine-rich repeat serine/threonine-protein kinase 2 (Homo sapiens) (UniProt Q5S007). As to conditions: at 0.1 µM.
Experiment [15] has the same target. The following applies: at 1 µM.
For experiment [16], the system named is Leucine-rich repeat serine/threonine-protein kinase 2 (Homo sapiens), Q5S007 [G2019S]. The following applies: at 0.1 µM.
The test system is the same in experiment [17]. The following applies: at 1 µM.

For 7 molecules, inhibition results are on record in ChEMBL document CHEMBL1961873, “Compounds: GSK PKIS; Assays: Nanosyn kinase panel” (2012).

Chain of RAF proto-oncogene serine/threonine-protein kinase (Homo sapiens) (P04049 whole entry): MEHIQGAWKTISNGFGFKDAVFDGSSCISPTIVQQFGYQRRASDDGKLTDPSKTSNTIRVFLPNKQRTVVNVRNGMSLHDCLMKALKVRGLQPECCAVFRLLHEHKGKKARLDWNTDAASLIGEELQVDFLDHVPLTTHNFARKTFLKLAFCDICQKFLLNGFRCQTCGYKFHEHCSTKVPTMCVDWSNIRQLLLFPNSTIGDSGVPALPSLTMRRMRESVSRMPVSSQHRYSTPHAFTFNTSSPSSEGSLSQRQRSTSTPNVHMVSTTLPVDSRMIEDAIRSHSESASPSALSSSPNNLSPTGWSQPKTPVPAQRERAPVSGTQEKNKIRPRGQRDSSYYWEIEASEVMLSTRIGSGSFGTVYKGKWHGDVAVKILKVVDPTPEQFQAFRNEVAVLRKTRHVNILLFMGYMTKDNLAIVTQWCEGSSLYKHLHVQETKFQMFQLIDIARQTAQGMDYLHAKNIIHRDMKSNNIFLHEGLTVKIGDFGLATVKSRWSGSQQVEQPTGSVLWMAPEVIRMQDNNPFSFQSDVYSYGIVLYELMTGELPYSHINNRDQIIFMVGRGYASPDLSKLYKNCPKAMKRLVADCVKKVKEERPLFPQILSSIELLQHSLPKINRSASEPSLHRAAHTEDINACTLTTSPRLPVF
Chain of Tyrosine-protein kinase Yes (Homo sapiens) (P07947 2-543 limits assumed): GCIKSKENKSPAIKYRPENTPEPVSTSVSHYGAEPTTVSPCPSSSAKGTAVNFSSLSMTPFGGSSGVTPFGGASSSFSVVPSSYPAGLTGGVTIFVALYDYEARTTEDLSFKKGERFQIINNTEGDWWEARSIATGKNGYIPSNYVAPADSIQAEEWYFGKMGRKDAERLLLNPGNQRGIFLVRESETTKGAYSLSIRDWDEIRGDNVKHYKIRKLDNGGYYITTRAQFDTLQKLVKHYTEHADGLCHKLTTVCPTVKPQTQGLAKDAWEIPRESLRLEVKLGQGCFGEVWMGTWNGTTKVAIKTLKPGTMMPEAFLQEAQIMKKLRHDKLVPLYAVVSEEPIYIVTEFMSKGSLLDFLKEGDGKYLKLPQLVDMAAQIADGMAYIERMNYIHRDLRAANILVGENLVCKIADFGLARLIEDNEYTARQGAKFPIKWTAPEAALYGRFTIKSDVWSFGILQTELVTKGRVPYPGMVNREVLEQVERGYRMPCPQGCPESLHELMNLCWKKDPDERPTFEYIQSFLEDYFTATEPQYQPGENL
Chain of Leucine-rich repeat serine/threonine-protein kinase 2 (Homo sapiens) (Q5S007 whole entry): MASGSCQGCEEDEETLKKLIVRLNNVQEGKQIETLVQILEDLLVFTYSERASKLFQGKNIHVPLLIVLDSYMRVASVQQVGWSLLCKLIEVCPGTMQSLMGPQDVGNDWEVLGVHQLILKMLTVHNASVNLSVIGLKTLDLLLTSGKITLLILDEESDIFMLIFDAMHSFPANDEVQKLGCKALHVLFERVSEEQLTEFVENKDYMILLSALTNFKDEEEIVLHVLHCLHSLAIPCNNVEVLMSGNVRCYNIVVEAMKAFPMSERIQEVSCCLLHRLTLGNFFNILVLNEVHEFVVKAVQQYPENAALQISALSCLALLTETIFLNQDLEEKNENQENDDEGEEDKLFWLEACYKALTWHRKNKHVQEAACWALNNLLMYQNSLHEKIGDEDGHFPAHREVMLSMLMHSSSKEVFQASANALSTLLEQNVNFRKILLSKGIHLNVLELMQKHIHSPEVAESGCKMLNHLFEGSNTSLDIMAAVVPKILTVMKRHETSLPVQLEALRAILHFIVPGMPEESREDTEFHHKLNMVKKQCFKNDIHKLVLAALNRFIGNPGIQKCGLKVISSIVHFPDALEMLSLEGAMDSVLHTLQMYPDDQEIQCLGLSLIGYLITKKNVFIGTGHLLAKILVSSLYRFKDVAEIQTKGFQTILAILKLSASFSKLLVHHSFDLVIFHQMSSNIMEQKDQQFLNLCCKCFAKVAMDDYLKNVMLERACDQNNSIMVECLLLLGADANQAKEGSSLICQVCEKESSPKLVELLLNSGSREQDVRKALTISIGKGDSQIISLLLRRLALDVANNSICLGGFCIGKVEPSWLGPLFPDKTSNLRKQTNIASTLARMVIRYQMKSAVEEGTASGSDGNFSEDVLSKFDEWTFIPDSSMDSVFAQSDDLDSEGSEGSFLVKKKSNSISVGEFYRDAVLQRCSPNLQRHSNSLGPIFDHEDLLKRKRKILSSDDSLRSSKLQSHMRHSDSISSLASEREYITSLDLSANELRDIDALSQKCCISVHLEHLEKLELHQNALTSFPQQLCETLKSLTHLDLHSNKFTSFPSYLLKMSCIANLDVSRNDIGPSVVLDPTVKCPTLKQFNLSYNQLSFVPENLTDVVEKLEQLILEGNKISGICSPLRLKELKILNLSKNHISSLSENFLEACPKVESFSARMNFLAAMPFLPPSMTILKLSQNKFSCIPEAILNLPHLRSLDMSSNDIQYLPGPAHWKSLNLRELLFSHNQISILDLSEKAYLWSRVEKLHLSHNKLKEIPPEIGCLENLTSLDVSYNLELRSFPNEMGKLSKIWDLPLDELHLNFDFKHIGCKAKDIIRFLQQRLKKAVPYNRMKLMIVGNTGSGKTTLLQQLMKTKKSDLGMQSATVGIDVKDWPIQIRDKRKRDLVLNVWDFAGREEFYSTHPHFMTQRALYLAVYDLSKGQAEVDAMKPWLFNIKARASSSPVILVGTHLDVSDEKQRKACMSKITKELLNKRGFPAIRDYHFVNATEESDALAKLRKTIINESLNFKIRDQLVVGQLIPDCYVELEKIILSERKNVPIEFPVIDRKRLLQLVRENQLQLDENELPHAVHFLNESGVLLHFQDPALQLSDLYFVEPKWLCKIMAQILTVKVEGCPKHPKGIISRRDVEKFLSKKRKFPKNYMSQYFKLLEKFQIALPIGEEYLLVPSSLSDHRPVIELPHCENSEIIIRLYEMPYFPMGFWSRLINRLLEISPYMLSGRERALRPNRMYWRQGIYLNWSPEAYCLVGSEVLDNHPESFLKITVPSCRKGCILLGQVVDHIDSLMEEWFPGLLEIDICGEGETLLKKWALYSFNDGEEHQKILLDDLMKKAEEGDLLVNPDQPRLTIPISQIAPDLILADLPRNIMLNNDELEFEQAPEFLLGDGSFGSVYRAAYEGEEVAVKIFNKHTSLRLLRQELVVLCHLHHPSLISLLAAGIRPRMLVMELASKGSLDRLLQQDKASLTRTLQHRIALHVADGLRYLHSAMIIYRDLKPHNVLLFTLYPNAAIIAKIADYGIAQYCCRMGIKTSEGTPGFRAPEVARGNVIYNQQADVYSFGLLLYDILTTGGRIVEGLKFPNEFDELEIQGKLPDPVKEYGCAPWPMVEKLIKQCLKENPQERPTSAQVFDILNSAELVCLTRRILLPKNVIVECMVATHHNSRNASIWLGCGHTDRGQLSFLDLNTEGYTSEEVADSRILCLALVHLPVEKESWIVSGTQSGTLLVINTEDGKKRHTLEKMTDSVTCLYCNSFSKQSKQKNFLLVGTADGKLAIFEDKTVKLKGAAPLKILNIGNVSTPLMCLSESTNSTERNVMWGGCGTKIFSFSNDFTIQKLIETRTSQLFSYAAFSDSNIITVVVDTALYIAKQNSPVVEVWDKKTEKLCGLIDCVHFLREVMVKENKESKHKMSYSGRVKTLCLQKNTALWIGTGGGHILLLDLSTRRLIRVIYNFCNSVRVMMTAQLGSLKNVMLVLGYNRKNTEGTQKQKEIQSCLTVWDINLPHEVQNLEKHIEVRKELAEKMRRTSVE
Chain of Serine/threonine-protein kinase B-raf (Homo sapiens), P15056 [V600E] (P15056 whole entry V600E): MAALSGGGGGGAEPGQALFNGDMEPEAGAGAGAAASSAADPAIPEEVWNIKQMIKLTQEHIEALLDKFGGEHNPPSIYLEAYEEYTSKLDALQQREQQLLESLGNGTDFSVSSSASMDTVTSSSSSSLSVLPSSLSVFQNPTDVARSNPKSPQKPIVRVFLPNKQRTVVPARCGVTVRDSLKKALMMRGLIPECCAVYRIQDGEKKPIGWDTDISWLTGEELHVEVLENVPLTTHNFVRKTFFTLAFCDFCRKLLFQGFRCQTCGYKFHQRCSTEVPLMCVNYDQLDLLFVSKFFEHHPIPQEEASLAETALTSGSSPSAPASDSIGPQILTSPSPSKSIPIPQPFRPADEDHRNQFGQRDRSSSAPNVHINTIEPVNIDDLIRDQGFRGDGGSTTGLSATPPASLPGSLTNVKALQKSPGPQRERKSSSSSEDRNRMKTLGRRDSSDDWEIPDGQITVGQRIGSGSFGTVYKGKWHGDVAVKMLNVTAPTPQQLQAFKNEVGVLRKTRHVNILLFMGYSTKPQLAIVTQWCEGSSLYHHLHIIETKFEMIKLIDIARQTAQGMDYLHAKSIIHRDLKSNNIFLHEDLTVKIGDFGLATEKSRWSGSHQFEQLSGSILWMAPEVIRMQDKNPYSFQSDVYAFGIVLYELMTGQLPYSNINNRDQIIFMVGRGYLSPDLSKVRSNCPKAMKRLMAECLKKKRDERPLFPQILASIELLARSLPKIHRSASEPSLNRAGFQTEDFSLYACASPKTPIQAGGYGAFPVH
Chain of Leucine-rich repeat serine/threonine-protein kinase 2 (Homo sapiens), Q5S007 [G2019S] (Q5S007 whole entry G2019S): as the sequence (Q5S007 whole entry) above, with G2019S counted along it
Chain of Serine/threonine-protein kinase B-raf (Homo sapiens) (P15056 whole entry): as the sequence (P15056 whole entry V600E) above, with E600V counted along it

Turning to `COc1ccccc1-c1cc(/C=C2\C(=O)Nc3ncc(Br)cc32)cc(Br)c1O`, the inhibition in [1] was 3.41%; in experiment [2] it was -0.07%; in experiment [3] it was 12.9%; in experiment [4], 2.43%; in [5], 6.67%; in experiment [6], 6.58%. The inhibition in [7] is 10.5%; in experiment [8], 7.25%; in [9] it was 8.04%; in [10] it was -0.19%; in [11], -9.49%; in experiment [12] it was 2.4%. The inhibition in experiment [13] is 1.85%; in experiment [14], 7.41%; in [15], 17.6%; in experiment [16], 13.5%; in [17] it was 55.3%.
`Cc1c2ccc(N(C)c3ccnc(Nc4cccc(S(N)(=O)=O)c4)n3)cc2nn1C`: the inhibition in experiment [1] amounted to 16.1%; in [2], 14.9%; in experiment [3], 62.8%; in [4] it was 0.81%; in [5], 11.5%; in experiment [6], 9.33%. Moreover, the inhibition in [7] was 9.79%; in [8] it was 8.28%; in [9], 12.5%; in experiment [10], -1.01%; in experiment [11] it was 41%; in experiment [12], 4.14%. For the same molecule, the inhibition turned out to be 3.25% in [13]; 0.45% in experiment [14]; 9.99% in experiment [15]; 1.58% in experiment [16]; 12.6% in experiment [17].
For `COc1cccc(-n2ncc3c(N/N=C/c4ccc(C(=O)NCCN(C)C)cc4)ncnc32)c1`, the inhibition in experiment [1] is 60.6%; in experiment [2], 58.5%; in experiment [3], 86%; in experiment [4], -2.3%; in [5], 4.14%; in experiment [6], 11.1%. Moreover, the inhibition in experiment [7] was 27.8%; in experiment [8], 9.71%; in experiment [9], 23.6%; in experiment [10], 2.11%; in [11], 1.13%; in experiment [12], -3.06%. For the same molecule, the inhibition in [13] came to 1.87%; in [14] it was 8.48%; in experiment [15], 17.2%; in experiment [16] it was 12.5%; in experiment [17], 49.6%.
`O=C(O[C@H]1CN[C@H](C#Cc2cc3ncnc(Nc4ccc5c(cnn5Cc5ccccc5)c4)c3s2)C1)N1CCOCC1`: the inhibition in [1] was 1.4%; in experiment [2] it was 1.73%; in experiment [3], 23.1%; in experiment [4] it was -4.53%; in experiment [5] it was 2.2%; in experiment [6], -0.55%. Besides, the inhibition is -2.69% in [7]; -0.19% in [8]; -0.28% in experiment [9]; -0.85% in experiment [10]; -1.71% in experiment [11]; -1.41% in experiment [12]. The inhibition in [13] was -0.48%; in experiment [14], 1.16%; in experiment [15], 4.4%; in experiment [16] it was 3.12%; in experiment [17] it was 4.15%.
Take `COC(=O)Nc1nc2ccc(Oc3ccc(NC(=O)Nc4cc(C(F)(F)F)ccc4F)cc3)cc2s1`: the inhibition in experiment [1] is 40%; in experiment [2], 4.21%; in experiment [3] it was 11.5%; in experiment [4], 1.19%; in [5], -0.75%; in [6], 2.35%. Also, the inhibition was 22.1% in experiment [7]; 2.96% in experiment [8]; 37.3% in experiment [9]; 8.71% in experiment [10]; 60.1% in experiment [11]; 1.94% in experiment [12]. The inhibition was found to be 0.25% in experiment [13]; 17.4% in experiment [14]; 48.5% in experiment [15]; 9.18% in experiment [16]; 37.8% in experiment [17].
For the molecule `Cc1ccc(-c2cc3c(NC(=O)C4CC4)ncnc3o2)cc1`, the inhibition in experiment [1] worked out at 47.8%; in experiment [2] it was 6%; in [3] it was 23.7%; in experiment [4], 1.07%; in [5], 3.18%; in experiment [6], 4.57%. Further, the inhibition in experiment [7] is 4.6%; in [8] it was 4.47%; in experiment [9], 4.89%; in experiment [10] it was -0.84%; in experiment [11], -2.51%; in experiment [12], -1.3%. In addition, the inhibition in [13] is 2.26%; in experiment [14], 9.7%; in experiment [15], 12.2%; in experiment [16], 9.7%; in experiment [17], 16.6%.
On to `NS(=O)(=O)c1cccc(N/C=C2\C(=O)Nc3ccccc32)c1`, for which the inhibition turned out to be 8.3% in experiment [1]; 4.04% in experiment [2]; 9.49% in experiment [3]; 1.68% in experiment [4]; 4.58% in experiment [5]; 6.24% in experiment [6]. For the same molecule, the inhibition in experiment [7] is 7.76%; in experiment [8], 6.39%; in experiment [9], 7.82%; in experiment [10], -0.16%; in experiment [11] it was 2.59%; in experiment [12], 2.9%. In addition, the inhibition in experiment [13] is 2.37%; in [14], 3.41%; in experiment [15], 15.8%; in experiment [16], 6.57%; in [17] it was 34%.

What is called inhibition is the change of the read-out against control, counted positive when it falls.
